Hits are enriched below; roughly 4.2% of the tested compounds scored in any of these assays.
15-hLO inh: 15-hLO (ALOX15) enzyme inhibition; P16050; purified 15hLO-1, xylenol orange hydroperoxide absorbance; Potency, µM (doses to about 57.1 µM), hits mostly inhibitors; 74,000 compounds, 1.4% hits; AID 887; also: nearly all actives have a fitted effect of over 55% in size
Target sequence (P16050 whole entry, looked up): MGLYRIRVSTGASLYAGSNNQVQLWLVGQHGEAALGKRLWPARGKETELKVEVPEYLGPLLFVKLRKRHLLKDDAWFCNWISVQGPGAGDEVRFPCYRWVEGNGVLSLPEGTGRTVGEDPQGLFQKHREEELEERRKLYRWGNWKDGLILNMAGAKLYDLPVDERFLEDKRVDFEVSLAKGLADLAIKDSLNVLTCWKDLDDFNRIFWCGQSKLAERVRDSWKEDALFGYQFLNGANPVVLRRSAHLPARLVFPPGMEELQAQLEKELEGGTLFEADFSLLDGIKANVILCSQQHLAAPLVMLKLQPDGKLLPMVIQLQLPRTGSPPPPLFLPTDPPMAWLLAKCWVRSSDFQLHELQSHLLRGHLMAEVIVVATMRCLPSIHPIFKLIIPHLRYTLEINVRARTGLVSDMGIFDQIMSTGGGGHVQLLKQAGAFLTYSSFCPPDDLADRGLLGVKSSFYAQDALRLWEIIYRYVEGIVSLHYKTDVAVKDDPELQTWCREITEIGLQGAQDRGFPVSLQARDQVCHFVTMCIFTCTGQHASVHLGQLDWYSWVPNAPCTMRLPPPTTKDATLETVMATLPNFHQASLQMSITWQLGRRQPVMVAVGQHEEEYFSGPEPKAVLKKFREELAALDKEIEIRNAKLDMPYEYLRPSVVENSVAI
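Quantitative HTS in 25 mM Hepes pH 7.5 containing 0.01% Triton X-100: human 15hLO-1 at 40 nM, arachidonic acid at 50 uM, 6 min turnover. Product quantified via ferrous oxidation/xylenol orange, 573:405 nm absorbance ratio.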
Hsp90 Hop PPI: changes Hsp90-Hop TPR2A binding signal, up or down; AlphaScreen TPR2A-His6 binding biotin-Hsp90 C-terminal peptide; Potency, µM (titrated, usually from 57 µM); 71,000 compounds, 0.44% hits; AID 595; active = well fitted curve in either direction with a large enough effect; inconclusive = small, poorly fitted or top-dose-only effect, or another doubt
Tau filament bind: tau filament binding; recombinant tau filaments, thioflavin S fluorescence, 15 h; filaments grown with octadecylsulfate alongside compound; P10636; 71,000 compounds, 2% hits; AID 596; Potency, µM (doses to about 57.1 µM);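 also: actives lower thioflavin S fluorescence by blocking filaments or displacing dye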
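ThS-based fibril read: tau 1 uM final, inducer ODS 30 uM final, 37 C for 15 h, ex 450/em 510 nm.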
YjeE inh: inhibitors of E. coli YjeE (TsaE); P0AF67; 71,000 compounds, 0.05% hits; Potency, µM; purified YjeE enzyme, qHTS inhibition assay; AID 605
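Fluorescence polarization of a BODIPY Texas Red–ADP probe (2 uM) bound to purified YjeE (10 uM) was read after 15 min room-temperature incubation with compounds. Loss of polarization marks inhibitors; ADP serves as titrated control.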
DNA Pol III inh: blocks replication by bacterial DNA polymerase III holoenzyme; reconstituted DNA polymerase III holoenzyme replication, biochemical; Potency, µM (titrated, usually from 57.1 µM); 71,000 compounds, 0.25% hits
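Reconstituted *E. coli* holoenzyme (0.35 nM Pol III, 1 nM beta, 154 nM SSB, 2 nM primase) was preincubated with compound for 15 min at RT. Synthesis on 1.4 nM ssM13Gori ran 35 min, then was stopped with PicoGreen/EDTA and read as dsDNA fluorescence.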
ERK AVP block: vasopressin-driven ERK pathway inhibition | HEK293-V1b, vasopressin-stimulated pERK AlphaScreen | Potency, µM (doses to about 57.5 µM), most hits filed as inhibitors | 72,000 compounds, 0.99% hits; also: nearly all actives have a fitted effect of over 55% in size
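HEK293 cells stably expressing V1b receptor, seeded overnight in 1% FBS, were treated with compounds for 30 min at 37C, then stimulated 5 min with 25 nM vasopressin; phospho-ERK read by AlphaScreen SureFire after lysis.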
Hits are given with their value; - = inactive; ? = inconclusive; . = no result given; ! = not confirmed by another sample; [ ] = remark or other dose. Unless noted, calls follow the shape of the dose curve; as a rule, active = well fitted curve in the direction sought with a large enough effect; inconclusive = small, poorly fitted or top-dose-only effect, or another doubt; inactive = no such curve, though single readings can be large; an effect the other way counts as inactive or inconclusive.

SMILES	15-hLO inh	Hsp90 Hop PPI	Tau filament bind	YjeE inh	DNA Pol III inh	ERK AVP block
COc1ccc(O)c(-c2c(-c3ccc(Cl)cc3)n[nH]c2C)c1	25µM	-	-	-	-	?
Cc1ccc2nc(C)cc(OCC(=O)O)c2c1	-	-	-	-	-	-
CCN1C(=O)/C(=C2/C=CC=CN2C)OC1=S	-[11.4 µM]	-[11 µM]	-[11.4 µM]	-	-[11.4 µM]	-
O=C(Nc1ccc(N2CCCC2)c(Cl)c1)c1ccco1	-[11.4 µM]	-[11 µM]	4µM	-	-[11.4 µM]	?
Cc1noc(C)c1CSCC(=O)N1CCN(c2ccc(F)cc2)CC1	-	-	-	-	-	-
c1ccc(C[n+]2cccc(-c3cc4ccccc4[nH]3)c2)cc1	-[11.4 µM]	-[11 µM]	0.32µM	-	-[11.4 µM]	-[11.5 µM]
C/C=C/c1ccc(OCCCCN2C(=O)NC(C)(C)C2=O)c(OC)c1	-	-	-	-	-	20µM
C=CC(C)(O)CC/C=C(\C)CCC=C(C)C (stereo not drawn)	13µM	.	.	.	.	-
CCOC(=O)N1CCN(Cc2nc3c(c(=O)n(C)c(=O)n3C)n2Cc2cc(C)ccc2C)CC1	-	-	-	-	-	-
O=C(Nc1ccc2c(c1)nc1n2CCOC1)c1ccco1	-	-	-	-	-	?
Cc1ccc(S(=O)(=O)N(C)CCCC(=O)N2CCN(C=O)CC2)cc1	-	-	-	-	-	-
Cc1ccc(-c2nnc3sc(-c4ccncc4)nn23)cc1	-	-	25.1µM	-	-	?
COC(=O)c1ccc(C(NC(=O)OCc2ccccc2)/C(=C/[C@@H](C)C(=O)N[C@@H](CO)Cc2ccccc2)c2cccnc2)cc1 (stereo partly drawn)	25.1µM	-	-	-	-	-
Cc1sc(N)c(C(=O)c2cccc(C(F)(F)F)c2)c1C	-	?	32µM	-	-	-
CC(C)(C)c1ccccc1OCCCCCNCCO	-	-	10µM	-	-	-
C[C@@H](/C=C\c1cccc(Oc2ccc(F)cc2)c1)N(O)C(N)=O	10µM	-	?	-	-	?
COc1cccc(-c2nccc(NCCc3c[nH]c4ccc(OC)cc34)n2)c1	-	?	25.1µM	-	-	?
COc1ccc(-c2nc(C#N)c(NCCc3ccccc3)o2)cc1OC	-	-	-	-	-	16µM
O=C(c1c(F)cccc1F)N1CCN(c2ccccc2F)CC1	-	-	-	-	-	-
CCOC(=O)CCN1CCN(C(=O)c2ccc(-n3c(=O)c(=O)[nH]c4ccccc43)cc2)CC1	13µM	.	.	.	.	.
CC(=O)c1cccc(NC(=O)Nc2ccc3c(c2)N(C)C(=O)CS3)c1	?	-	16µM	-	-	10µM
COc1ccc(C2CC(C(F)(F)F)n3nc(C(=O)NCc4c(C)nn(C)c4C)c(Cl)c3N2)cc1 (stereo not drawn)	-	-	-	-	-	-
c1ccc2cc(C3=NCCN3)ncc2c1	-	?	?	-	-	-
CCOc1ccc(-n2c(-c3ccco3)n[nH]c2=S)cc1	32µM	-	-	-	-	-
CCOc1cc(N2CCOCC2)c(OCC)cc1NC(=O)CCS(=O)(=O)c1ccc(Cl)cc1	-	-	25µM	-	-	-
SMILES	15-hLO inh	Hsp90 Hop PPI	Tau filament bind	YjeE inh	DNA Pol III inh	ERK AVP block
CCN(CC)CC[n+]1ccc2c(C)c3[nH]c4ccccc4c3c(C)c2c1	-[11.4 µM]	-[11 µM]	-[11.4 µM]	-	3.98µM	-[11.5 µM]
O=c1c2c(-c3ccco3)csc2nc(SCc2cn3cccnc3n2)n1-c1ccccc1	-	-	-	-	-	?
CCN(CC)S(=O)(=O)c1cccc(-c2nnc(SCC(=O)NCCC3=CCCCC3)n2N)c1	-	-	-	-	?	39.8µM
COc1ccc(Nc2cc(C(=O)NCCCN3CCN(C)CC3)c3ccccc3n2)cc1OC	-	-	16µM	-	-	-
COc1ccc(OCc2nnc3n2N=C(c2ccc(OC)cc2)CS3)cc1	-	-[2.3 µM]	-	-	-	25µM
Cc1cc2cc(CNC(=O)c3ccc4c(c3)OCO4)ccc2n1C	20µM	-	?	-	-	-
COc1ccc(N2CCN(C(=O)c3ccc(NS(=O)(=O)c4ccccc4)cc3)CC2)cc1	5µM	-	-	-	-	-
CCOC(=O)c1ccc(-n2c(N)c(C(=O)NCc3ccco3)sc2=S)cc1	?	-	-	-	-	20µM
c1ccc(-c2nc3ccccc3o2)nc1	-	-	-	-	-	-
O=C(c1ccc2c(c1)OCO2)[C@@H]1[C@@H]2C(=O)N(C3CCCCC3)C(=O)[C@@H]2C2c3ccccc3C=CN21 (stereo partly drawn)	16µM	-	?	-	-	?
Cc1ccc(NC(=O)CN2CC(C)SC2=NC2CCCCC2)cc1 (stereo not drawn)	-	-	13µM	-	-	-
COc1ccc(C(=O)N2CCC[C@@]3(CCN(c4cccc(-c5ccccc5)c4)C3)C2)cc1	25.1µM	-	-	-	-	-
CCCc1nnc2n1N=C(c1ccc(OC)c(OC)c1)CS2	-	-	-	-	-	16µM
N#Cc1ccccc1NC(=O)CSc1nnc(-c2ccccc2O)n1-c1ccccc1	-	-	-	-	-	-
O=C(CSc1nc2nc[nH]c2c(=O)[nH]1)NC1CCCCC1	-	-	-	-	-	-
O=C1N(c2ccccc2)C2CS(=O)(=O)CC2N1c1ccc(Br)cc1 (stereo not drawn)	-	-	-	-	-	-
CCn1c(COc2ccccc2)nnc1SCc1ccc(C#N)cc1	-	-	-	-	-	-
O=C1CC(N(O)c2ccccc2)C(=O)N1c1cc(Cl)cc(Cl)c1 (stereo not drawn)	?	-	?	-	-	-
CCN1CC2=C(OC(N)=C(C#N)C2c2cccs2)/C(=C/c2cccs2)C1 (stereo not drawn)	-	-	?	-	-	-[11.5 µM]
CC(C)=CCC/C(C)=C/CC/C(C)=C/CO	?	.	.	.	.	-
CCOC(=O)C1C(c2ccccc2Cl)NC(=O)N(C)C1(O)C(F)(F)F (stereo not drawn)	-	-	-	-	-	-
COc1ccc(OC)c(S(=O)(=O)N2CCC(C(=O)Nc3cccc(C(F)(F)F)c3)CC2)c1	-	-	-	-	-	16µM
COc1ccccc1-c1cc(NCc2cccc(C)c2)ncn1	-	-	-	-	-	?
Nc1nc(NCCc2ccc(O)cc2)nc2nc(-c3ccco3)nn12	-	-	32µM	-	-	?
Cc1nc(Nc2ccccc2)c2nc(-c3ccccc3)n(CCN3CCOCC3)c2n1	20µM	-	-	-	-	-
SMILES	15-hLO inh	Hsp90 Hop PPI	Tau filament bind	YjeE inh	DNA Pol III inh	ERK AVP block
c1ccc(Cn2nnnc2C(c2ccccn2)N2CCOCC2)cc1 (stereo not drawn)	-	-	-	-	-	-
N#Cc1cc(-c2ccccc2)nn1-c1ccccc1	15.8µM	-	-	-	-	-
Cc1ccc2c(c1)nnn2C1CCN(C(=O)c2cccs2)CC1	-	-	-	-	-	-
O=c1nc(-c2ccccc2)cc(-c2ccccc2)[nH]1	-[11.4 µM]	-[11 µM]	-[11.4 µM]	-	-[11.4 µM]	-
Cc1nnc(SCC(=O)N2CCOCC2)n1C	-	-	-	-	-	-
CCOC(=O)c1[nH]c(C)c(C(=O)NC2CCCC2)c1C	-	-	-	-	-	-
